# Screens deposited in PubChem by several laboratories.
# Fh CTSL1 inh – Fasciola hepatica cathepsin L1 inhibitors, primary screen, counter-screen for PFM18AAP inhibitor project, biochemical, QFRET, fluorogenic peptide substrate; recombinant F. hepatica cathepsin L1, Z-Leu-Arg-MCA fluorescence; AID 1906, 2009; inhibition, % at 5.96 µM; 300,000 compounds, 0.49% hits;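 active means inhibition above the mean of all tested compounds plus 3 SD, set per screening campaign, cut at about 17% in these data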;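 further: 0% = plate median of test compound wells and 100% = 1 µM Z-Phe-Ala-diazomethylketone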
# PfM18AAP inh – PfM18AAP inhibitors, malaria aminopeptidase, primary screen, biochemical, QFRET, recombinant enzyme; 290,000 compounds, 1.2% hits; M18 aspartyl aminopeptidase (Plasmodium falciparum 3D7); H-Glu-NHMec fluorogenic cleavage; inhibition, % at 7.35 µM;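 active means inhibition above the campaign mean inhibition over all tested compounds plus 3 SD, cut at about 28% in these data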;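 further: 0% = plate median of test compound wells and 100% = 2 mM ZnCl2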
# Rin1-Abl PPI inh – inhibitors of Rin1-Abl protein binding, primary screen, biochemical, TR-FRET; inhibition, % at 7.35 µM; 360,000 compounds, 0.4% hits; in the data active means inhibition above about 5%, passing the limit was not always enough
# Target sequence (P00519 whole entry, looked up): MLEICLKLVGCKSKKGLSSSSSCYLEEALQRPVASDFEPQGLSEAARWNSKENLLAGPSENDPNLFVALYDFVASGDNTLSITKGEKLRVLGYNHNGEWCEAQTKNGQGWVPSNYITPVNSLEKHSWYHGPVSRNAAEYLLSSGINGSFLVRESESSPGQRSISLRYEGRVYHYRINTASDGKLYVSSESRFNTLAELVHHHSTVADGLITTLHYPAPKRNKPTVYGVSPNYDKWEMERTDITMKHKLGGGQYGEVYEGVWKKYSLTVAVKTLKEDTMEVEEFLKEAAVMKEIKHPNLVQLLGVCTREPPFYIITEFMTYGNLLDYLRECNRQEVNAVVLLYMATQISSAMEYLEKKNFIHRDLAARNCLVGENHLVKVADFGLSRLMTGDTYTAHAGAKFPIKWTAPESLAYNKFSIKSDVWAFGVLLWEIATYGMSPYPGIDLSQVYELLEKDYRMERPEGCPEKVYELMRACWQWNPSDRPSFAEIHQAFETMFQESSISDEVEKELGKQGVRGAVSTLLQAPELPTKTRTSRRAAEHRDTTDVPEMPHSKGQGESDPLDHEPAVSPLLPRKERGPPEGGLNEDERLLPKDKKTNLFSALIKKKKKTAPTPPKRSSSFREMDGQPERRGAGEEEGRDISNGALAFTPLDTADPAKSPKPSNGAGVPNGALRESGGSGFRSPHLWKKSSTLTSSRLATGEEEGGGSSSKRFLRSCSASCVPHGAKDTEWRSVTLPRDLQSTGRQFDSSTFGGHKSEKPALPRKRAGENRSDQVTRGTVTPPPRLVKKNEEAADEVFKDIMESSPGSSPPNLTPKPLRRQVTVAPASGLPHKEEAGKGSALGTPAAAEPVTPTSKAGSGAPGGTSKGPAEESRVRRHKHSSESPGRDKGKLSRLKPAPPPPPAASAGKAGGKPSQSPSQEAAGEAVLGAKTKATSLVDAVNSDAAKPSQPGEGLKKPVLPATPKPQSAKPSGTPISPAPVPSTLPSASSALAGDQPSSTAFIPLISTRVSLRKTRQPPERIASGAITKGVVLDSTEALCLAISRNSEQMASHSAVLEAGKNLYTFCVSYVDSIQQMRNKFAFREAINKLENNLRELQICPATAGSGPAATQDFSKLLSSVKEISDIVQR
# Target sequence (Q13671 whole entry, looked up): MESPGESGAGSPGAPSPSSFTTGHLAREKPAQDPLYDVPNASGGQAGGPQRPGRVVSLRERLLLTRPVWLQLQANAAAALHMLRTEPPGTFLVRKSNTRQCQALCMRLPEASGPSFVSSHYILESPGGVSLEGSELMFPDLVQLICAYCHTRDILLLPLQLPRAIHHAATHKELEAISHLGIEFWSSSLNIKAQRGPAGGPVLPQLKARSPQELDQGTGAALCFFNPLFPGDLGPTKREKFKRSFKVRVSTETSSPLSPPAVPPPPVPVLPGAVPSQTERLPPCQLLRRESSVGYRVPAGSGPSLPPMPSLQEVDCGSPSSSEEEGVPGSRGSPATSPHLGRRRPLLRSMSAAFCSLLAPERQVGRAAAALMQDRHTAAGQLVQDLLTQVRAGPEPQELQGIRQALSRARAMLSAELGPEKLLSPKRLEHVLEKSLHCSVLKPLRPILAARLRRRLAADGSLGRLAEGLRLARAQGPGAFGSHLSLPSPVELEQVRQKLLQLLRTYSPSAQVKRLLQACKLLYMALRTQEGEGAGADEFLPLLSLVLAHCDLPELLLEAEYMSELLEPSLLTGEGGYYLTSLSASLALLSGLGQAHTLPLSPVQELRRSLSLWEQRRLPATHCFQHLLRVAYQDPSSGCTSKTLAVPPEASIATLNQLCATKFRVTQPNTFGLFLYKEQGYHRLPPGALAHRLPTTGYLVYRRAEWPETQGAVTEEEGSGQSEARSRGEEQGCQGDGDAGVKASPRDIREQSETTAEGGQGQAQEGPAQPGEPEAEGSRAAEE
# Calb FLC – C. albicans growth inhibition with fluconazole, primary screen, CaCi-2 strain, Alamar Blue fluorescence; C. albicans CaCi-2 (fluconazole-resistant clinical isolate) + fluconazole, 48 h; 300,000 compounds, 0.57% hits; AID 1979, 2009; growth inhibition, % (no concentration beside the values);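 active means growth inhibition above about 58% in most replicates, limit read from the data, passing the limit was not always enough; inconclusive means exactly half the replicates above a set limit; inactive means most replicates below a set limit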;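 further: all wells also contain fluconazole at 8 µg/ml as a sub-toxic cotreatment; 0% = median of DMSO wells and 100% = median of geldanamycin control wells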
# * hit, by the source's call; u = inconclusive; x = not tested or not shown. Only some compounds are listed: those with a hit (about 2.1% of all), similar ones and a draw of the others.
SMILES,Fh CTSL1 inh,PfM18AAP inh,Rin1-Abl PPI inh,Calb FLC
O=C(CN1CCN(c2ccc(O)cc2)CC1)Nc1ccc(SC(F)F)cc1,1.8,28.1*,-2.0,3.1
COc1ccc(N(CC(=O)NCCSCc2ccc(Cl)cc2)S(C)(=O)=O)cc1Cl,0.0,1.1,-1.0,9.1
CCOC(=O)c1sc(N(Cc2ccccc2)C(=O)CCl)nc1C,22.3*,21.6,2.1,-0.4
CCC(=O)NC(c1cccs1)c1ccc2cccnc2c1O (centres undefined),5.5,6.8,9.8*,101.4*
O=C(O)/C=C/C(=O)Nc1ccc(-n2nccc2C(F)(F)F)cc1,0.8,5.8,-2.5,-4.8
Cc1c(NC(=O)COC(=O)c2ccc(Br)o2)c(=O)n(-c2ccccc2)n1C,-2.0,-11.5,-1.6,6.5
CCCN(CC(=O)Nc1ccccc1OC)C(=O)c1ccccn1,x,x,4.6,x
CCOC(=O)c1c(O)cc(OC)cc1CCc1ccccc1,x,x,0.0,x
CCCc1ccc(Oc2cn[nH]c2-c2ccc(O)cc2O)cc1,2.1,5.5,0.5,67.8*
Cc1ccc(/C=N\NC(=O)/C(=C\Nc2nccc(C)n2)NC(=O)c2ccccc2)cc1,21.9*,7.7,0.4,0.0
Cn1c(SCc2ccccc2)nnc1-c1ccncc1,7.5,5.9,3.6,-6.7
Cc1cc(=O)n2nc(N3CCCC(C(=O)N4CCOCC4)C3)sc2n1 (centres undefined),1.6,0.6,0.6,x
COc1ccc(/C(C)=N/Nc2nncc3ccccc23)cc1,6.2,-0.9,-2.9,-2.9
Cn1c(=O)c2[nH]c(-c3ccccc3Cl)c(O)c2n(C)c1=O,-1.9,44.2*,-0.9,-10.4
O=C(Nc1nccs1)C(Br)C(Br)c1ccccc1 (centres undefined),0.8,30.6*,0.8,6.7
Cc1ccc(Nc2nc(Cl)nc(NC(C)(C)C)n2)cc1,-6.0,-2.5,-2.8,94.5*
CC1=CC(C)(C)N2C(=O)C(=Nc3ccc(O)cc3)c3cccc1c32,43.9*,19.6,-8.0,-1.2
Oc1cc2c(cc1O)[C@H]1c3ccc(O)c(O)c3OC[C@@]1(O)C2,x,x,31.4*,x
C/C(=N/NS(=O)(=O)c1cc(C)ccc1C)c1ccncc1,1.0,30.6*,4.8,-12.0
N#Cc1ccc(C23OCCN2CCn2nc4ccccc4c23)cc1 (centres undefined),x,x,3.9,x
Cc1c(O)cc2n(c1=O)-c1ccccc1C2(C)C,3.7,14.7,3.4,2.0
Cc1ccc(NC(=O)CSc2nnc(-c3cnccn3)n2C)cc1C,-1.8,1.7,-0.6,-12.3
CC1=NNC(=O)/C1=C\c1cn(-c2ccccc2)nc1-c1ccccc1,0.0,65.7*,0.2,4.0
COc1ccc(C=NNc2ccc([N+](=O)[O-])cn2)cc1,x,x,-2.4,x
Cc1cc(-n2c(C)cc(C(=O)COc3ccc(Cl)cc3C(N)=O)c2C)no1,x,x,-0.4,x
SMILES,Fh CTSL1 inh,PfM18AAP inh,Rin1-Abl PPI inh,Calb FLC
O=C1OC(c2ccc(F)cc2)=N/C1=C\c1ccc(Br)o1,-0.1,8.6,-2.4,-6.7
OCCNc1nc(N2CCN(c3ccccc3)CC2)nc2ccccc12,1.2,5.0,-2.1,-1.3
Cc1ccc(NC(=O)CN(C)C(=O)CNC(=O)c2cccs2)cc1,0.9,x,-1.7,2.1
CCOC(=O)CC(C#N)c1cn(C)c2ccccc12 (centres undefined),28.2*,-1.4,-3.1,11.2
CN(C)CCCN(C(=O)CCS(=O)(=O)c1ccccc1)c1nc2cc3c(cc2s1)OCO3,29.4*,1.0,1.8,-0.6
CCCCC(=O)Nc1cccc(NC(=O)c2cccnc2Cl)c1,2.5,4.0,0.4,0.3
Cc1ccc(CSCC(=O)N2CCCC2)cc1,-2.2,-2.6,2.3,-0.3
CN(C)C=NC(=O)c1cn(-c2ccc(F)cc2)c(=O)c2ccccc12,-0.2,-2.7,-2.4,4.2
CC(=O)Nc1nc(C)c(-c2csc(Nc3ccc(O)cc3)n2)s1,6.1,28.4*,-4.8,x
O=C(CCN1C(=O)C2CC=CCC2C1=O)Nc1ccc(S(=O)(=O)N2CCCCC2)cc1 (centres undefined),x,x,3.1,x
CCCCN(C(=O)c1cc(S(=O)(=O)N2CCCCC2)ccc1Cl)c1c(N)n(CC(C)C)c(=O)[nH]c1=O,x,x,-2.0,x
O=C(CCCCCNC(=O)N1CCn2c1nc1ccccc12)NCCc1ccccc1,9.7,-13.5,-0.7,4.3
COc1ccc(OC)c2sc(N(CCCN(C)C)C(=O)CCS(=O)(=O)c3ccccc3)nc12,37.2*,x,5.8,6.0
O=C(O)C1CCCC2CN3CCc4c([nH]c5ccccc45)C3C(O)C21 (centres undefined),-0.1,28.2*,3.0,-2.6
O=[N+]([O-])c1ccc(N/N=C\c2cccn2-c2ccccc2)nc1,3.1,47.2*,3.0,7.0
Cc1ccc(Oc2coc3cc(OC(=O)c4cccs4)ccc3c2=O)cc1,-0.8,-13.5,-3.2,-11.9
Cc1c(Br)c(O)c(Br)c(O)c1/C=N/n1c(-c2ccccc2)n[nH]c1=S,16.6,29.4*,-0.2,19.9
Cc1cc(C)n(CC(O)Cn2c(C)c(C)c3ccccc32)n1 (centres undefined),18.9*,17.1,-5.0,-7.8
Cn1nc(C(C)(C)C)c(NC(=O)c2cccs2)c1C(C)(C)C,2.3,1.9,-3.0,-2.5
CCOC(=O)N1CCC(NCCNC(=O)c2ccc(F)c(F)c2)CC1,x,x,-1.7,x
CCOC(=O)c1c(C)[nH]c(C)c1C(=O)COC(=O)CCc1ccccc1,x,x,2.4,x
O=C(/C=C/c1ccccc1Cl)NC1CCS(=O)(=O)C1 (centres undefined),41.8*,-1.0,0.9,1.7
CCC1CCCCN1CCCNC(=O)c1ccc2c(c1)N(Cc1ccc(F)cc1)C(=O)c1ccccc1S2=O (centres undefined),1.0,2.4,-0.2,6.3
CC1CCCCN1S(=O)(=O)c1ccc(NC(=O)c2cccc(-n3cnnn3)c2)cc1 (centres undefined),-1.8,-4.8,-0.6,90.8*
CN(C)CCNc1ncnc2c1ncn2[C@H]1CN(Cc2ccc(-c3ccccc3)cc2)C[C@@H](CO)O1,x,x,3.3,x
SMILES,Fh CTSL1 inh,PfM18AAP inh,Rin1-Abl PPI inh,Calb FLC
Cc1nc(N)sc1-c1csc(Nc2cccc(C(=O)O)c2)n1,x,29.0*,-0.4,0.4
Cc1c(C=O)c(Cl)n(C)c(=O)c1C#N,67.1*,10.9,-2.7,-0.1
CC(=O)c1cccc(-c2ccnc3c2CC(C(=O)NCc2ccncc2)O3)c1 (centres undefined),x,x,-1.8,x
Cc1cc(C)c2sc(NNC(=O)c3ccc(S(=O)(=O)N4CCc5ccccc5C4)cc3)nc2c1,0.9,23.1,-1.3,7.8
COc1ccc(/C=N/Nc2nncc3ccccc23)cc1,52.5*,-1.1,-1.9,50.4
O=C(/C=C/c1ccco1)NCC1CCCO1 (centres undefined),33.8*,-7.7,-4.1,6.5
Cn1c2ccccc2c2nnc(NN)nc21,-1.1,29.9*,-4.7,5.4
CCOc1ccc2nc(N/C(N)=N/C(=S)Nc3cccc(OC)c3)nc(C)c2c1,23.0*,-0.8,4.7,1.0
